Assay [1] concerns the target Lysosomal acid glucosylceramidase (Homo sapiens) (UniProt P04062). Description: Glucocerebrosidase-p2 (AID 348; in the data active means potency below about 10 µM; further: potency means the concentration at half of the fitted maximal effect). Particulars: purified GBA, blue fluorogenic substrate, 40 min. Put shortly: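 Normal human glucocerebrosidase (0.2 nM) with blue fluorogenic substrate (80 uM final) in citrate/phosphate pH 5.9 with 10mM sodium taurocholate, 0.01% tween-20; 40 min RT, NaOH/glycine stop; fluorescence Ex 365/Em 440; AC50 from a titration from 0.6 nM upwards.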

Assay [2] is described as follows: AP1 Signaling Pathway (AID 357; active means well fitted curve in either direction with a large enough effect, not every such curve was filed as active;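 further: ME-180 reporter cells stimulated with EGF at its EC50 level; on the % scale 0 is the no-effect control and ±100 the full control effect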). Particulars: ME-180 AP-1-bla reporter, EGF-induced, beta-lactamase ratio, 5 h; at 7.69 µM (top of the series) unless noted. Put shortly: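 Titration-series screen for positive or negative modulators of EC50 EGF-induced signaling in ME-180 cells carrying an AP-1-driven beta-lactamase reporter. After 5 hours at 37 degrees Celsius, CCF4 460nm/530nm emission ratio gave %Activity; AC50 values derived.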

In assay [3] the target is Cytochrome P450 1A2 (Homo sapiens) (UniProt P05177). Description: p450-cyp1a2 (AID 410; calls by dose curve; further: potency means the concentration at half of the fitted maximal effect). As to conditions: recombinant CYP1A2, luciferin-ME demethylation, luminescence; series mostly up to 57 µM. A digest of the protocol: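 Read-out is luminescence from luciferin produced by CYP1A2 demethylation of Luciferin-ME (100uM, at Km). Detection reagent stopped the 60 min NADPH-dependent reaction; signals were normalized to 57 uM furafylline.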
Chain of Cytochrome P450 1A2 (Homo sapiens) (P05177 whole entry, looked up): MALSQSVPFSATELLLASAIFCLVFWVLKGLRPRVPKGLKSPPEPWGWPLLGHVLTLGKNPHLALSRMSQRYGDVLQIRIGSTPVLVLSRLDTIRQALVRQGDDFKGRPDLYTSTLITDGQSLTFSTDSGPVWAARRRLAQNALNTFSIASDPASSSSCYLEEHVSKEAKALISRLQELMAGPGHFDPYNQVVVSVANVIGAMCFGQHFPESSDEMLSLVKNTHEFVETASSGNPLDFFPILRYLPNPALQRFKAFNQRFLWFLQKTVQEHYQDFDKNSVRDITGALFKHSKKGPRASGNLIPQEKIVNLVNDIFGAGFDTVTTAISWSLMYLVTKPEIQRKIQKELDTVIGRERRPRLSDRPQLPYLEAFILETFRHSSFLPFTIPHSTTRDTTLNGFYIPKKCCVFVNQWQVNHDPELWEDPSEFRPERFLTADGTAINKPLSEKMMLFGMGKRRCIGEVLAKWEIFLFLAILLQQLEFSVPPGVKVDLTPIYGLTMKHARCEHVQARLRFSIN

Assay [4] is described as follows: NFAT Signaling Pathway (AID 444; active means well fitted curve in either direction with a large enough effect, not every such curve was filed as active;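 further: carbachol stimulus at about its EC50 of 1 µM final; on the % scale 0 is the no-effect control and ±100 the full control effect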). Particulars: Jurkat NFAT-bla M1, carbachol, beta-lactamase ratio, 5 h; at 7.69 µM (top of the series) unless noted. Put shortly:
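Read-out: CCF4 FRET ratio (460 nm/530 nm) after 1 h RT dye loading, used for %activity and AC50 from titration series. Cells: Jurkat NFAT-β-lactamase/M1 line, treated with compound plus 1 uM carbachol for 5 h, 37 °C.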

Assay [5] can be described thus: Stat Signaling Pathway (AID 446; active means well fitted curve in either direction with a large enough effect, not every such curve was filed as active;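 further: ME-180 cervical cancer cells given 40 pM IL-6 alongside compound; SIE-controlled beta-lactamase reporter measured as 460/530 nm FRET emission ratio; on the % scale 0 is the no-effect control and ±100 the full control effect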). As to conditions: ME-180 SIE beta-lactamase reporter, IL-6 stimulated, 5 h; at 7.69 µM (top of the series) unless noted. A digest of the protocol: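 Overnight-plated ME-180 cells bearing a STAT Inducible Element beta-lactamase reporter; 5 h co-exposure to compound and 40 pM IL-6; values normalized to 300 pM IL-6 and 125 nM JAK inhibitor controls.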

The target of assay [6] is Glucocorticoid receptor (Homo sapiens) (UniProt P04150). The experiment in a line: GR-GFP Redistribution (AID 450;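 active means compounds whose dose series gives a full or clear partial fitted curve of increased nuclear translocation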; further: potency means the concentration at half of the fitted maximal effect). Particulars: U2OS GR-GFP nuclear translocation, laser cytometry, 2 h.
Chain of Glucocorticoid receptor (Homo sapiens) (P04150 whole entry, looked up): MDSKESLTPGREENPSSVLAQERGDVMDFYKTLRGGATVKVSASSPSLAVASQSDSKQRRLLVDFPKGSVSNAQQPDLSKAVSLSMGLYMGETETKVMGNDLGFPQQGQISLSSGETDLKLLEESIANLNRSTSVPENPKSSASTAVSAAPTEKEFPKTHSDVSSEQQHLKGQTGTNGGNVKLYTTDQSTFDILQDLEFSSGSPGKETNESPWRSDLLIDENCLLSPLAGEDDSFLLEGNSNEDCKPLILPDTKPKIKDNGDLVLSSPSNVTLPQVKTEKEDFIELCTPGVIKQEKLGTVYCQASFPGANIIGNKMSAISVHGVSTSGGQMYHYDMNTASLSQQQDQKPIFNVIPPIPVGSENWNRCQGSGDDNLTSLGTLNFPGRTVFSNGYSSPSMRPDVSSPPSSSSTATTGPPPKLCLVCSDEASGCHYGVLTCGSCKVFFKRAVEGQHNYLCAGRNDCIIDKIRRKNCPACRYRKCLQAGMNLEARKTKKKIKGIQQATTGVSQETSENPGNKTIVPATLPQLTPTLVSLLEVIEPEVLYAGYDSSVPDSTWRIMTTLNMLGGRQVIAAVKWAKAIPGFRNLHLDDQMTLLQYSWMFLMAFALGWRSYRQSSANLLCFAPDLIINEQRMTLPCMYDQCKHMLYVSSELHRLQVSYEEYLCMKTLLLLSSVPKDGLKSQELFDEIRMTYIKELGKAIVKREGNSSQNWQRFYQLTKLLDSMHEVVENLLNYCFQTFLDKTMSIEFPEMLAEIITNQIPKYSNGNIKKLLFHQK
For assay [7] the target is unchanged. Description: GR-EFC Redistribution (AID 451; calls by dose curve; further: potency means the concentration at half of the fitted maximal effect). As to conditions: CHO-K1 GR-EFC translocation, beta-gal luminescence, 2 h. Put shortly:
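Translocation of GR-ED fusion to nuclear EA restores b-gal, read by luminescence after 1 h room-temperature detection. Engineered CHO-K1 biosensor cells, 1,000/well, exposed 2 h at 37 C to titrations up to 46 uM final.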

Assay [8] concerns the target Mitogen-activated protein kinase 10 (Mus musculus) (UniProt Q61831). The experiment in a line: JNK3 AlphaScreen Assay (AID 530; active means well fitted curve in either direction with a large enough effect, not every such curve was filed as active;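 further: kinase came from lysate of stimulated human HepG2 cells; signal reports phosphorylation of biotinylated GST-cJun 1-79 at Ser73 with 10 µM ATP; on the % scale 0 is the no-effect control and ±100 the full control effect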). Particulars: JNK3 lysate, c-Jun phosphorylation; series mostly up to 57.1 µM. A digest of the protocol:
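Kinase buffer: 20 mM Tris-HCl pH 7.6, 10 mM MgCl2, 1 mM DTT, 0.1 mM Na3VO4, 0.01% Tween-20; ATP 10 uM. Substrate biotin-GST-cJun(1-79), enzyme from activated HepG2 lysates. Detection by Ser73 phospho-antibody AlphaScreen.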

The target of assay [9] is 3',5'-cyclic-AMP phosphodiesterase 4B (Homo sapiens) (UniProt Q07343). The experiment in a line: qHTS Assay for Inhibitors of PDE-IV (AID 607; active means well fitted activation curve with a large enough effect in the main read-out, with a control signal flat, not every such curve was filed as active; further: % of control where 0% means no effect). As to conditions: HEK293 ACTOne CNG channel cells, membrane potential fluorescence; series mostly up to 22.9 µM. Put shortly:
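Live HEK293 cells with a modified cyclic nucleotide-gated (CNG) channel report intracellular cAMP via membrane-potential dye fluorescence (ex 535/em 590 nm). Endogenous PDE-IV was targeted. Compounds were tested at up to 22.9 uM final; RO 20-1724 100 uM served as control.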
A general note: In qHTS, concentration-response curves come from the screen itself.

Assay [10] addresses Cytochrome P450 3A4 (Homo sapiens) (UniProt P08684). The experiment in a line: qHTS Assay for Inhibitors and Substrates of Cytochrome P450 3A4 (AID 884). Further: potency means the concentration at half of the fitted maximal effect; nearly all actives have a fitted effect of over 50% in size. Particulars: recombinant CYP3A4, Luciferin-PPXE luminescence; series mostly up to 57.1 µM. Put shortly: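 Luminescent readout of luciferin produced by CYP3A4 (20 nM) dealkylation of Luciferin-PPXE, 25 uM (its KM). NADPH-driven reaction ran 60 min at RT after 10 min compound preincubation; data scaled to 57 uM ketoconazole as 100% inhibition.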

Assay [11] has the same target. Description: qHTS Assay for Activators of Cytochrome P450 3A4 (AID 885). Further: nearly all actives have a fitted effect of over 65% in size. As to conditions: recombinant CYP3A4, Luciferin-PPXE luminescence, 60 min; series mostly up to 57.1 µM. Put shortly:
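Using 20nM recombinant human CYP3A4 in potassium phosphate (200mM), substrate Luciferin-PPXE at 25uM, luminescent luciferin detection followed a 60-min RT NADPH reaction; data scaled to 57 uM ketoconazole.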

The nature of assay [12]: Primary qHTS for small molecule stabilizers of the endoplasmic reticulum resident proteome: Secreted ER Calcium Modulated Protein (SERCaMP) assay (AID 1508630). Further: on the % scale 0 is the no-effect control and ±100 the full control effect. Particulars: SH-SY5Y GLuc-SERCaMP (Gaussia luciferase released on ER calcium loss) secretion, thapsigargin, luminescence; series mostly up to 38.4 µM. A digest of the protocol: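 The SH-SY5Y reporter protocol was run at 3 concentrations up to 38.3 uM (primary) or 11 concentrations (follow-up): 16 h compound, 100 nM thapsigargin for 4 h, then extracellular luciferase luminescence.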

Assay [13] can be described thus: Confirmation and Secondary Assay for Modulators of Hemoglobin Beta Chain Splicing at IVS2 654 locus (AID 910).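 Further: HeLa cells stably carrying EGFP split by mutant beta-globin IVS2-654 intron; per-well total GFP intensity by laser scanning cytometry after 2-day treatment; % of control where 0% means no effect.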 Particulars: HeLa EGFP-654 splicing reporter, GFP fluorescence, 48 h; series mostly up to 38.3 µM. A digest of the protocol:
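Readout: per-well total peak green fluorescence (488 nm ex, 500–520 nm em) from objects 5–250 µm, reflecting correct splicing of an EGFP-654 reporter. Compounds were applied for 2 days at 37 °C to overnight-plated HeLa EGFP-654 cells; controls were DMSO and 500 nM IVS2-654 PNA.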

Assay [14] in a line: qHTS Assay for Identification of Small Molecule Agonists for Hypoxia Response Element Signaling Pathway (AID 914; active means well fitted activation curve with a large enough effect in the signal ratio, with a control signal flat, not every such curve was filed as active; the % refers to the signal ratio; further: % of control where 0% means no effect). As to conditions: ME-180 (cervical carcinoma) HRE-bla reporter, beta-lactamase ratio, CoCl2, 17 h; activation: active compounds read high. Put shortly: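 Reporter activity (beta-lactamase, CCF4 460nm/530nm ratio) in HRE-bla ME-180 cells is recorded after 17 h compound exposure with EC50 CoCl2 at 37 degrees Celsius. AC50 values come from titration data.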

Assay [15] in a line: Confirmation and Secondary Assay for Modulators of Hemoglobin Beta Chain Splicing at IVS2 705 locus (AID 930).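 Further: HeLa cells stably expressing the EGFP-705 splicing reporter; GFP fluorescence per well restored by corrected splicing of the IVS2-705 intron in EGFP; % of control where 0% means no effect.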 As to conditions: HeLa EGFP-705 splicing reporter, GFP fluorescence, 48 h; series mostly up to 38.3 µM. A digest of the protocol:
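Stable HeLa line with EGFP disrupted by mutant beta-globin intron 2 (705). Overnight attachment, then 2 days of compound at 37C, 5% CO2. Signal: peak GFP intensity summed over objects 5-250 µm.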

Assay [16] concerns the target Ubiquitin carboxyl-terminal hydrolase 1 (Homo sapiens) (UniProt O94782). Description: Inhibitors of USP1/UAF1: Pilot qHTS (AID 504865).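 Further: rhodamine fluorescence freed from ubiquitin-rhodamine substrate followed over time; top concentration of the series differs between compounds; on the % scale 0 is the no-effect control and ±100 the full control effect; nearly all actives have a fitted effect of over 35% in size.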 As to conditions: purified USP1/UAF1, Ub-rhodamine cleavage fluorescence; series mostly up to 54.9 µM. Put shortly: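 Kinetic fluorescence assay: 1nM USP1/UAF1, 15 min compound preincubation, then 150nM Ub-Rho; 480/540 nm.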
Assay [17] deals with Cytochrome P450 2C19 (Homo sapiens) (UniProt P33261). Description: qHTS Assay for Inhibitors and Substrates of Cytochrome P450 2C19 (AID 899). Further: potency means the concentration at half of the fitted maximal effect; nearly all actives have a fitted effect of over 60% in size. As to conditions: recombinant CYP2C19, luciferin-H EGE luminescence; series mostly up to 57.1 µM. Put shortly:
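Luminescence readout of luciferin formed from 10uM Luciferin-H EGE (KM level) by 5 nM CYP2C19 in 50mM KPO4. 60 min NADPH-driven reaction at 37C after 10 min compound preincubation; data scaled to 57uM ketoconazole inhibition.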

Values without a mark were called inactive. Inconclusive results are not listed. Calls of active or inactive are those of the source. Unless noted, the call rests on the fitted dose curve; in most records, active means well fitted curve in the direction sought with a large enough effect; inconclusive means small, poorly fitted or top-dose-only effect, or another doubt; inactive means no such curve, though single readings can be large; an effect the other way counts as inactive or inconclusive.

Chain of 3',5'-cyclic-AMP phosphodiesterase 4B (Homo sapiens) (Q07343 whole entry, looked up): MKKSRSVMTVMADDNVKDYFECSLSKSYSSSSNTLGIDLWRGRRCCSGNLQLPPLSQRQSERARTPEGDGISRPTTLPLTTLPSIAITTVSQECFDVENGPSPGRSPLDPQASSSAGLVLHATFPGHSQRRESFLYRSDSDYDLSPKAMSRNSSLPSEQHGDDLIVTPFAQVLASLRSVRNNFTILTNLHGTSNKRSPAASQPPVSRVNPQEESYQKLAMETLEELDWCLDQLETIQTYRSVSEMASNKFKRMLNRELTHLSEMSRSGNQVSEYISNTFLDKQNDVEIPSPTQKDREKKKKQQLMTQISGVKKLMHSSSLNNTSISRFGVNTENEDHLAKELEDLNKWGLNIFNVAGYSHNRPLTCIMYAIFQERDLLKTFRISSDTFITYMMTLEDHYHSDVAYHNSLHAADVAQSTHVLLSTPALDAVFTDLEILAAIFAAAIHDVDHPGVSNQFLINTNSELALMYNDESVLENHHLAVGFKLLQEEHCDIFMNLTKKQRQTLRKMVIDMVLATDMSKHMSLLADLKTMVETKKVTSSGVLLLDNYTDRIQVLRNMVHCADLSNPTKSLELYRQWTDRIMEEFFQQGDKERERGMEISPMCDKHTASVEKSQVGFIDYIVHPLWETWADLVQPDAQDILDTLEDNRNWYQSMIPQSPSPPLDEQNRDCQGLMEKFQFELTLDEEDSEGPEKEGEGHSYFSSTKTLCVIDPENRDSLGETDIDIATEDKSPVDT
Chain of Lysosomal acid glucosylceramidase (Homo sapiens) (P04062 whole entry, looked up): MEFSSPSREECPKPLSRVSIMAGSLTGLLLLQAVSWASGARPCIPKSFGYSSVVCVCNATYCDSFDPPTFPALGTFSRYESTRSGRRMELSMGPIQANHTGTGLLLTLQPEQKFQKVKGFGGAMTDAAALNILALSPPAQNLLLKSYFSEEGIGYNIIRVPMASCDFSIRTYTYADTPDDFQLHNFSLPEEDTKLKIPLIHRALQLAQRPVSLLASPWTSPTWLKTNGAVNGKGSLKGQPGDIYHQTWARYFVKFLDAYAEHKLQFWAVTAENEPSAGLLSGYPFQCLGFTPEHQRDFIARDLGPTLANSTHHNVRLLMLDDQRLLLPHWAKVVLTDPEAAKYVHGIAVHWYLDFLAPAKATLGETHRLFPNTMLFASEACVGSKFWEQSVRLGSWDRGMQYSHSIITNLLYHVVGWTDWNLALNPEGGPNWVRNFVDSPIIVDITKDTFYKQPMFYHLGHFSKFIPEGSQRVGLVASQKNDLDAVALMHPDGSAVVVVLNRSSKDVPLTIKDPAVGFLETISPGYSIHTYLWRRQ
Chain of Cytochrome P450 3A4 (Homo sapiens) (P08684 whole entry, looked up): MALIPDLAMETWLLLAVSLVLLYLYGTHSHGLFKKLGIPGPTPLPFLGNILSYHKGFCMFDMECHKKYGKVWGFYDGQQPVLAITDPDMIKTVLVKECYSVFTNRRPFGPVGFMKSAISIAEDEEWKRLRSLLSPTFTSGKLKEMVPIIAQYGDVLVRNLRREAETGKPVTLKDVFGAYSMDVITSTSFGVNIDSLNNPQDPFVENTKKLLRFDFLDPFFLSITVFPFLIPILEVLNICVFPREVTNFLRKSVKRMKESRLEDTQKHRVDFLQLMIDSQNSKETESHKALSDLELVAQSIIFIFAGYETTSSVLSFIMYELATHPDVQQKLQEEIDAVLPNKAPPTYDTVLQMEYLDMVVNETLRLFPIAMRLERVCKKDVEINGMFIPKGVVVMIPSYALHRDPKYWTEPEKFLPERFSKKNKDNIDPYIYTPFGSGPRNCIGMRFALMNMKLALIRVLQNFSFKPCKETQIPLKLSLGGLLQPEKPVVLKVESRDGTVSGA
Chain of Ubiquitin carboxyl-terminal hydrolase 1 (Homo sapiens) (O94782 whole entry, looked up): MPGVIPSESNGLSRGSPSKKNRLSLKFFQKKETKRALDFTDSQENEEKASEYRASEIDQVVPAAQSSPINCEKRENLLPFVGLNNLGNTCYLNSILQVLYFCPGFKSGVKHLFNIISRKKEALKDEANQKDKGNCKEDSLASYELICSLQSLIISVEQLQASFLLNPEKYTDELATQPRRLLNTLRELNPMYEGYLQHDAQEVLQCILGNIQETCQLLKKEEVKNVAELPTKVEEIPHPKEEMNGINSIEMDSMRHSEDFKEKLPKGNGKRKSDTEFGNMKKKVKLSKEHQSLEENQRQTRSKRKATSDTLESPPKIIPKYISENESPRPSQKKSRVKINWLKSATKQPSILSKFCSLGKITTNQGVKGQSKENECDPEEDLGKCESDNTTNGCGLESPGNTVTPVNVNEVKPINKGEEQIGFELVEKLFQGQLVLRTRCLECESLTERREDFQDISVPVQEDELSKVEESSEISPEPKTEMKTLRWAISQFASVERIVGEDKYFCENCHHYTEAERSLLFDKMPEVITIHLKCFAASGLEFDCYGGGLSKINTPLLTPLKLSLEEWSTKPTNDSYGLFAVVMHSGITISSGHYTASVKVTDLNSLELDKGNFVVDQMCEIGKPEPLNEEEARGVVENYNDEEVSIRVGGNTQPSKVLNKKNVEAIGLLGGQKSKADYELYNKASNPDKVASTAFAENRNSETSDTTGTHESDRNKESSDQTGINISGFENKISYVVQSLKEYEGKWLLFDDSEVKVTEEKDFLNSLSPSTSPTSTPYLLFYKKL
Chain of Cytochrome P450 2C19 (Homo sapiens) (P33261 whole entry, looked up): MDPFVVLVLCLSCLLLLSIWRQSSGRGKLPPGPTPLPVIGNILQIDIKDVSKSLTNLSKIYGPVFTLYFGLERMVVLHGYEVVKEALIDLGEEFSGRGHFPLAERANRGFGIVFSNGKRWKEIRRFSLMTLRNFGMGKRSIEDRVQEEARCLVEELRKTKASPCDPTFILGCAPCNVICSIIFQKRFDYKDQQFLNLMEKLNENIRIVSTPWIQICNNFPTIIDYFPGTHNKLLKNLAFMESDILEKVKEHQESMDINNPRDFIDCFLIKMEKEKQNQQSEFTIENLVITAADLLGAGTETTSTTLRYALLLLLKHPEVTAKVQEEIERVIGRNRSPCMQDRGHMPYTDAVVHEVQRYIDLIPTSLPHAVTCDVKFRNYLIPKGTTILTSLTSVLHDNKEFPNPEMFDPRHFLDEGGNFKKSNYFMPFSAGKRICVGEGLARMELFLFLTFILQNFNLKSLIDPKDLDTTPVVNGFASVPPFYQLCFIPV

As for `COc1ccc(Oc2ncc3ncc(=O)n(Cc4cccs4)c3n2)cc1`, the Potency in [1] is > 11.4 µM; in assay [3] it was 10 µM (active); in assay [6] it was > 9.22 µM; in [7], > 46 µM; in [10], 3.16 µM (active). The activity change, negative = inhibition in assay [2] was -29.2%; in assay [4] it was -6.6%. Besides, in assay [5], the activity, negative = inhibition is -28.6%. For the same compound, the Potency result in assay [8], in assay [9] and in assay [11] was “inactive” throughout. In addition, in assay [12], the outcome was inactive.

Turning to `O=c1c(CCc2ccccc2)nc2cncnc2n1-c1ccccc1`, the Potency in assay [1] is > 11.4 µM; in assay [3] it was 15.8 µM (active); in [6], > 9.22 µM; in assay [7], > 46 µM. Besides, the results for the activity change, negative = inhibition in assay [2] and in assay [4] were -24.4% and -14%, respectively. In addition, the activity, negative = inhibition in [5] was -17.6%. Besides, the Potency result in assay [8] and in assay [11] was “inactive” throughout. The outcome in assay [12] was inactive.

In the case of `Cc1ccccc1-c1nccc(-n2ccnc2)n1`, the Potency is > 11.4 µM in [1], 0.0794 µM (active) in [3] and > 46 µM in assay [7]. Further, the activity change, negative = inhibition in [2] was 5.77%; in assay [4], -8.66%. For the same compound, in assay [5], the activity, negative = inhibition is 12.8%. Moreover, the Potency entry in assay [8], in [9], in assay [11], in [13] and in assay [16] was “inactive” throughout. In [14], the activation was -1.43%. Further, the call in assay [15] and in [12] was inactive.

With `COc1ccc(-n2c(=O)cnc3cnc(Oc4cccc(Cl)c4)nc32)cc1`, the Potency in [1] is > 11.4 µM; in assay [3], 7.94 µM (active); in [6] it was > 9.22 µM; in assay [7], > 46 µM. Besides, the activity change, negative = inhibition in [2] was -9.58%; in assay [4], 4.93%. In addition, in assay [5], the activity, negative = inhibition is -9.34%. The Potency entry in [8], in assay [9] and in assay [11] was “inactive” throughout. Also, the result in assay [12] was inactive.

As to `COc1ccccc1-c1nccc(NCc2cccnc2)n1`, the Potency was > 11.4 µM in [1]; 0.2 µM (active) in assay [3]; > 46 µM in assay [7]; 2.51 µM (active) in [10]; 3.98 µM (active) in assay [17]. The activity change, negative = inhibition in assay [2] was 5.53%; in assay [4] it was 1.48%. Also, the activity, negative = inhibition in [5] was 0.0574%. Moreover, the Potency entry in assay [9], in assay [11] and in assay [16] was “inactive” each time. The activation in [14] was 4.59%. Moreover, the outcome in [12] was inactive.

Consider `Cc1cccc(CNc2cc(-c3cccc(C#N)c3)ncn2)c1`, for which the Potency in assay [1] is > 11.4 µM; in assay [3] it was 0.158 µM (active); in [6], > 46 µM; in assay [7], > 46 µM; in assay [10], 7.94 µM (active); in [17], 6.31 µM (active). Besides, the activity change, negative = inhibition in assay [2] is -11.1%; in [4] it was 7.94%. The activity, negative = inhibition in [5] was -3.7%. Further, the Potency entry in assay [8], in assay [9], in assay [11] and in assay [13] was “inactive” each time. Besides, the compound was classed as inactive in assay [15] and in [12].
